The target in one test is Solute carrier family 2, facilitated glucose transporter member 1 (Homo sapiens) (UniProt P11166). Nature of the test: ST_JUDE_LEISH: Cytotoxicity at 2uM final concentration against transgenic Leishmania Mexicana promastigotes LmGLUT1 that are glucose transport deficient and complemented with the human glucose transporter GLUT1. Activity is measured by DNA content using SYBR green in vitro. The test is classed as functional.
Sequence of Solute carrier family 2, facilitated glucose transporter member 1 (Homo sapiens) (P11166 whole entry): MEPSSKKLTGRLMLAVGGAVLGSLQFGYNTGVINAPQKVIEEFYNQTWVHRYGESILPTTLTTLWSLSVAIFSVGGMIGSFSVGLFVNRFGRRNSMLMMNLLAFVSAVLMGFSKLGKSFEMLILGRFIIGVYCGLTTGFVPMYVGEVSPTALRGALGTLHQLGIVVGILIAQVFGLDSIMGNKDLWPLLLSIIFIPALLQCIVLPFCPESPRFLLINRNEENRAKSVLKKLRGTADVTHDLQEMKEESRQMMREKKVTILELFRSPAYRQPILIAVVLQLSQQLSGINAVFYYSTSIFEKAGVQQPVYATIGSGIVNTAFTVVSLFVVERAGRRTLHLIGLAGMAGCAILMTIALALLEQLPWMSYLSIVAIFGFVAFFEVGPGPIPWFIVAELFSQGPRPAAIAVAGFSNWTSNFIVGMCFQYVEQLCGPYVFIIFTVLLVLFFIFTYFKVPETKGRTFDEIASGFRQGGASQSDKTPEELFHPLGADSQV
By inhibition is commonly meant the drop in the measured response relative to a control, in per cent. With `Cc1cccc2nc(-c3cccc(-c4ccc(NC(=O)C(C)CN(C)C)cc4)c3)[nH]c12` (stereo not given), the inhibition is -2.74%.
Take `CNCc1ccc(-c2cccc(CNCc3ccc(-c4ccccc4)cc3)c2)c(C(=O)OC)c1`: the inhibition amounted to 1.39%.
In the case of `Cc1cc(F)ccc1[C@H]1CNCCN1C(=O)N(C)C(C)(C)c1cc(C(F)(F)F)cc(C(F)(F)F)c1`, the inhibition was -0.57%.
For the compound `CCCC(CC)n1ccc2c3c(N)nc(N)nc3ccc21` (stereo not given), the inhibition was found to be 70.5%.
With `Cc1cc(N[C@@H](Cc2ccccc2)C(=O)NCc2cccc(F)c2)nc(Nc2ccccc2)n1`, the inhibition worked out at 6.85%.
With `O=C(NCCc1ccccc1)N(Cc1ccccc1-c1cccc(CNCCc2ccccc2)c1)C1CCN(Cc2ccccc2)CC1`, the inhibition amounted to 2.61%.
With `CCN(CC)CCN(Cc1ccc(-c2ccc(C(F)(F)F)cc2)nc1)C(=O)Cn1c(SCc2ccc(F)cc2)nc(=O)c2sccc21`, the inhibition worked out at 1.92%.
Turning to `O=C(/C=C/c1ccc(Cl)c(Cl)c1)NCCCCCN1CCC(NC(=S)Nc2ccc(Cl)cc2)CC1`, the inhibition came to 9.42%.
With `COc1cc2nc(NCc3cccc(CNC(=O)c4ccc(-c5ccc(C(C)=O)cc5)cc4)c3)nc(N)c2cc1OC`, the inhibition came to 0.91%.
For the compound `Cc1cc(=NN=Cc2ccccc2F)c2ccccc2[nH]1`, the inhibition is 1.11%.
On to `O=[N+]([O-])c1cccc(/C=N/Nc2ccnc3cc(F)ccc23)c1`, for which the inhibition was found to be 1.98%.
For `Cc1cc(C)c2c(c1)C(=NO)CCN2`, the inhibition is -1.86%.
As to `O=C(NCCCCCN1CCC(c2ccc(O)cc2)CC1)c1ccc(-c2ccccc2)cc1`, the inhibition turned out to be 5.44%.
`O=C(NC1CCCc2ccccc21)C1CCCN(C(=O)c2ccc(O)c(-c3ccc(Cl)c(Cl)c3)c2)C1` (stereo not given): the inhibition was 1.28%.
On to `NC1=NC(c2ccccc2)N(c2ccccc2)C(N)=N1` (stereo not given), for which the inhibition was determined as 1.99%.
Regarding `CN(Cc1ccc(-c2ccc(C(F)(F)F)cc2)cc1)C(=O)Cn1c(CCc2cccc(F)c2F)cc(=O)c2ccc(OCC3CCCN3C)cc21` (stereo not given), the inhibition worked out at 3.87%.
As to `Nc1nc(N)c2c(ccc3c2ccn3C2CCCCC2)n1`, the inhibition was determined as 24.3%.
`CCCCCCCc1c(C)nc2cc(OC)ccc2c1O`: the inhibition was found to be 7.36%.
As to `O=C(NC1CCCCC1)c1ccc(O)c(-c2cccc(C(F)(F)F)c2)c1`, the inhibition amounted to 2.06%.
On the same count and under the same terms, as for `Cc1ccc(-c2ccc(NC(=O)N3CCc4cc(Br)c(N5CCN(C)CC5)cc43)cc2)cn1`, the figure is 2.03%; as for `COc1ccc2nccc([C@@H](O)CN3CCC(NCc4cc5cc(C)ccc5s4)CC3)c2c1`, 31.5%.
On the same count and under the same terms, for `CN(C)CCN(C)Cc1cccc(-c2cccc(NC(=O)c3cccc(C#N)c3)c2)c1` the value was 2.87%; for `O=C(Nc1cccc(C(F)(F)F)c1)c1ccc(S(=O)(=O)NC2CCN(CC3CCCCC3)C2)cc1` (stereo not given), 3.79%.
Regarding `COc1ccc2nccc([C@@H](O)CN3CCC(NCc4ccc5c(c4)NC(=O)C(C)S5)CC3)c2c1` (stereo not given in full), the inhibition came to 12.2%.
Turning to `O=C(NCCCN1CCC(N2CCCCC2)CC1)c1ccc(N2CCOc3ccccc32)s1`, the inhibition worked out at 1.25%.
For `CN(C)CCOc1cc(NC(=O)Nc2ccc3c(c2)CCCC3=O)ccc1I`, the inhibition was determined as 5.03%.
On the same count and under the same terms, for `COc1ccc2nccc([C@@H](O)CN3CCC(NC(=O)C(c4cc5ccccc5o4)N4CCN(C(c5ccccc5)c5ccccc5)CC4)CC3)c2c1` (stereo not given in full) the value was 3.01%; for `O=c1cc(NCCCNC(c2ccccc2)c2ccc(Cl)c(Cl)c2)[nH]c2ccccc12` (stereo not given), -1.95%; for `CC(Sc1nc2sccc2c(=O)n1C)C(=O)Nc1ccc2c(c1)OCO2` (stereo not given), 4.94%.
With `COc1ccc2nccc([C@@H](O)CN3CCC(NC(=O)C(=Cc4ccc(C#N)cc4)c4ccc(-c5ccccc5)cc4)CC3)c2c1`, the inhibition is 1.28%.
Still for that read-out and setting: for `Cc1ccc(-c2noc(=O)n2CC(=O)Nc2ccccc2-c2ccccc2)cc1` the value was 0.59%.
As to `O=C(Nc1cccnc1)c1cc(-c2cc(Cl)ccc2O)n[nH]1`, the inhibition turned out to be 2.55%.
For `COc1ccc(S(=O)(=O)N(CCCN2CCN(C)CC2)Cc2csc(-c3ccc(CNCc4ccccc4)cc3)n2)cc1`, the inhibition is -1.13%.
For `Cc1cc(NCC2CCN(CC3CCCCC3)C2)nc(Nc2ccc(Br)cc2)n1` (stereo not given), the inhibition came out at 8.49%.
With `Cc1cc(OCCN2CCCCC2)ccc1NC(=O)c1cccc2c(=O)n(Cc3ccc(Cl)cc3)cnc12`, the inhibition was found to be 103%.
Regarding `CC1(C)CN(CCC2CCC(NC(=O)/C=C/c3ccccc3F)CC2)Cc2ccc(C#N)cc21` (stereo not given), the inhibition is 3.59%.
Take `CCOC(=O)c1ccc(NC(=O)N[C@@H](Cc2ccccc2)C(=O)NC2CCN(Cc3ccc(O)c(OC)c3)C2)cc1` (stereo not given in full): the inhibition was -2.58%.
The same measure, in the same setting: as for `Cc1noc(C)c1-c1cccc(CNCc2cccc(-c3cccc(-c4nc5cccc(C)c5[nH]4)c3)c2)c1`, the figure is -0.61%.
Take `CC=CCON1C(=N)NC(=N)NC1(C)C`: the inhibition stood at 1.93%.
Turning to `CC[C@@H]([C@@H](CC(C)C)C(=O)N[C@@H](CCCCNC(=O)OCc1ccccc1)C(=O)Nc1ccccn1)N(O)C=O`, the inhibition amounted to 4.89%.

A further test has as its target Hexose transporter 1 (Plasmodium falciparum) (UniProt O97467). The test can be described thus: ST_JUDE_LEISH: Cytotoxicity at 2uM final concentration against transgenic Leishmania Mexicana promastigotes LmPfHT that are glucose transport deficient and complemented with the Plasmodium falciparum hexose transporter. Activity is measured by DNA content using SYBR green in vitro. The class given is functional.
For the compound `Cc1cccc2nc(-c3cccc(-c4ccc(NC(=O)C(C)CN(C)C)cc4)c3)[nH]c12` (stereo not given), the inhibition came to 0.04%.
For `CNCc1ccc(-c2cccc(CNCc3ccc(-c4ccccc4)cc3)c2)c(C(=O)OC)c1`, the inhibition was determined as 2.72%.
On to `Cc1cc(F)ccc1[C@H]1CNCCN1C(=O)N(C)C(C)(C)c1cc(C(F)(F)F)cc(C(F)(F)F)c1`, for which the inhibition was -1.23%.
The same measure, in the same setting: as for `CCCC(CC)n1ccc2c3c(N)nc(N)nc3ccc21` (stereo not given), the figure is 76.3%; as for `Cc1cc(N[C@@H](Cc2ccccc2)C(=O)NCc2cccc(F)c2)nc(Nc2ccccc2)n1`, 7.5%.
Take `O=C(NCCc1ccccc1)N(Cc1ccccc1-c1cccc(CNCCc2ccccc2)c1)C1CCN(Cc2ccccc2)CC1`: the inhibition stood at 1.06%.
For the compound `CCN(CC)CCN(Cc1ccc(-c2ccc(C(F)(F)F)cc2)nc1)C(=O)Cn1c(SCc2ccc(F)cc2)nc(=O)c2sccc21`, the inhibition is 1.65%.
As to `O=C(/C=C/c1ccc(Cl)c(Cl)c1)NCCCCCN1CCC(NC(=S)Nc2ccc(Cl)cc2)CC1`, the inhibition turned out to be 8.02%.
As to `COc1cc2nc(NCc3cccc(CNC(=O)c4ccc(-c5ccc(C(C)=O)cc5)cc4)c3)nc(N)c2cc1OC`, the inhibition is -0.03%.
On to `Cc1cc(=NN=Cc2ccccc2F)c2ccccc2[nH]1`, for which the inhibition was 4.77%.
As for `O=[N+]([O-])c1cccc(/C=N/Nc2ccnc3cc(F)ccc23)c1`, the inhibition is 2.39%.
Regarding `Cc1cc(C)c2c(c1)C(=NO)CCN2`, the inhibition is 1.76%.
For the compound `O=C(NCCCCCN1CCC(c2ccc(O)cc2)CC1)c1ccc(-c2ccccc2)cc1`, the inhibition was found to be 3.34%.
As to `O=C(NC1CCCc2ccccc21)C1CCCN(C(=O)c2ccc(O)c(-c3ccc(Cl)c(Cl)c3)c2)C1` (stereo not given), the inhibition is 2.04%.
`NC1=NC(c2ccccc2)N(c2ccccc2)C(N)=N1` (stereo not given): the inhibition was -4.07%.
As to `CN(Cc1ccc(-c2ccc(C(F)(F)F)cc2)cc1)C(=O)Cn1c(CCc2cccc(F)c2F)cc(=O)c2ccc(OCC3CCCN3C)cc21` (stereo not given), the inhibition was 3.45%.
As for `Nc1nc(N)c2c(ccc3c2ccn3C2CCCCC2)n1`, the inhibition amounted to 36.6%.
Regarding `CCCCCCCc1c(C)nc2cc(OC)ccc2c1O`, the inhibition was found to be 9.59%.
As for `O=C(NC1CCCCC1)c1ccc(O)c(-c2cccc(C(F)(F)F)c2)c1`, the inhibition stood at 2%.
For the compound `Cc1ccc(-c2ccc(NC(=O)N3CCc4cc(Br)c(N5CCN(C)CC5)cc43)cc2)cn1`, the inhibition came out at 1.29%.
The same measure, in the same setting: as for `COc1ccc2nccc([C@@H](O)CN3CCC(NCc4cc5cc(C)ccc5s4)CC3)c2c1`, the figure is 46%; as for `CN(C)CCN(C)Cc1cccc(-c2cccc(NC(=O)c3cccc(C#N)c3)c2)c1`, 2.86%.
For the compound `O=C(Nc1cccc(C(F)(F)F)c1)c1ccc(S(=O)(=O)NC2CCN(CC3CCCCC3)C2)cc1` (stereo not given), the inhibition stood at 3.31%.
With `COc1ccc2nccc([C@@H](O)CN3CCC(NCc4ccc5c(c4)NC(=O)C(C)S5)CC3)c2c1` (stereo not given in full), the inhibition amounted to 1.99%.
In the case of `O=C(NCCCN1CCC(N2CCCCC2)CC1)c1ccc(N2CCOc3ccccc32)s1`, the inhibition stood at 0.98%.
Turning to `CN(C)CCOc1cc(NC(=O)Nc2ccc3c(c2)CCCC3=O)ccc1I`, the inhibition was 7.25%.
For the compound `COc1ccc2nccc([C@@H](O)CN3CCC(NC(=O)C(c4cc5ccccc5o4)N4CCN(C(c5ccccc5)c5ccccc5)CC4)CC3)c2c1` (stereo not given in full), the inhibition is 1.55%.
As to `O=c1cc(NCCCNC(c2ccccc2)c2ccc(Cl)c(Cl)c2)[nH]c2ccccc12` (stereo not given), the inhibition was -1.47%.
For the compound `CC(Sc1nc2sccc2c(=O)n1C)C(=O)Nc1ccc2c(c1)OCO2` (stereo not given), the inhibition came to 5.47%.
Consider `COc1ccc2nccc([C@@H](O)CN3CCC(NC(=O)C(=Cc4ccc(C#N)cc4)c4ccc(-c5ccccc5)cc4)CC3)c2c1`, for which the inhibition came to 0.19%.
With `Cc1ccc(-c2noc(=O)n2CC(=O)Nc2ccccc2-c2ccccc2)cc1`, the inhibition amounted to 0.52%.
Turning to `O=C(Nc1cccnc1)c1cc(-c2cc(Cl)ccc2O)n[nH]1`, the inhibition was 2.47%.
As to `COc1ccc(S(=O)(=O)N(CCCN2CCN(C)CC2)Cc2csc(-c3ccc(CNCc4ccccc4)cc3)n2)cc1`, the inhibition was determined as 2.47%.
The same measure, in the same setting: for `Cc1cc(NCC2CCN(CC3CCCCC3)C2)nc(Nc2ccc(Br)cc2)n1` (stereo not given) the value was 7.88%; for `Cc1cc(OCCN2CCCCC2)ccc1NC(=O)c1cccc2c(=O)n(Cc3ccc(Cl)cc3)cnc12`, 104%.
For `CC1(C)CN(CCC2CCC(NC(=O)/C=C/c3ccccc3F)CC2)Cc2ccc(C#N)cc21` (stereo not given), the inhibition was 1%.
On to `CCOC(=O)c1ccc(NC(=O)N[C@@H](Cc2ccccc2)C(=O)NC2CCN(Cc3ccc(O)c(OC)c3)C2)cc1` (stereo not given in full), for which the inhibition is -1.29%.
In the case of `Cc1noc(C)c1-c1cccc(CNCc2cccc(-c3cccc(-c4nc5cccc(C)c5[nH]4)c3)c2)c1`, the inhibition is -0.81%.
Consider `CC=CCON1C(=N)NC(=N)NC1(C)C`, for which the inhibition is 1.47%.
Regarding `CC[C@@H]([C@@H](CC(C)C)C(=O)N[C@@H](CCCCNC(=O)OCc1ccccc1)C(=O)Nc1ccccn1)N(O)C=O`, the inhibition is 4.71%.

Source of the values: ChEMBL document CHEMBL3433997, “St. Jude Leishmania screening dataset” (2016).
